Bioassay records: PubChem BioAssay, National Center for Advancing Translational Sciences (NCATS)
G9a inh: inhibitors of human histone lysine methyltransferase G9a. Q96KQ7. G9a H3K9 monomethylation, AlphaScreen, 2 h. Potency, µM (highest dose often 102 µM), hits mostly inhibitors. actives 8.8% (n = 350,000). AID 504332; also: nearly all actives have a fitted effect of over 75% in size
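Using a bead-based AlphaScreen, monomethylated H3K9 product from 2 h room-temperature reactions (G9a 20 nM, peptide 500 nM, SAM 20 uM) was detected with 0.5 ug/mL rabbit anti-H3K9me1 antibody.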
PI5P4K alpha inh: blocks human PI5P4K alpha kinase activity; PI5P4Kalpha enzyme, ADP-Glo luminescence, 60 min; hits give low values; max response, %; actives 1.2% (n = 330,000); AID 652105; active = max response of -50% or lower; inconclusive = between -30% and -50%; inactive = -30% or higher; also: value at the top dose of about 77 µM
Target sequence (P48426 whole entry, looked up): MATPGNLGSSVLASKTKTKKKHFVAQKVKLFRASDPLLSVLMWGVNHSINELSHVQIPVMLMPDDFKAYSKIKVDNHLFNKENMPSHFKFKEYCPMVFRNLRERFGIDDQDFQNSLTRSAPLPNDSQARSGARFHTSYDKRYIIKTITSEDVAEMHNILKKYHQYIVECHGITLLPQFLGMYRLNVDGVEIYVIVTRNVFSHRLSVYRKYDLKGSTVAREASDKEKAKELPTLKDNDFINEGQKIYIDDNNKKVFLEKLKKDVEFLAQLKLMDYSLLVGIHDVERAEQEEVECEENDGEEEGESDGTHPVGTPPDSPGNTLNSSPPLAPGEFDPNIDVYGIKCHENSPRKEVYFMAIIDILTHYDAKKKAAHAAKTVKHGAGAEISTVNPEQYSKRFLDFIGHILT
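Compounds were pin-transferred onto PI5P4Kalpha and substrate in HEPES pH 7.4 buffer with EGTA, CHAPS and 5% DMSO. ATP (5 microM final) started the reaction, which ran 60 minutes at room temperature before ADP-Glo detection.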
HP1b binding inh: blocks HP1-beta chromodomain binding to methylated histone tails. P83916. AlphaScreen HP1-beta / biotin-H3K9me3 peptide binding. Potency, µM (top dose mostly 114 µM), usual class: inhibitors. actives 0.56% (n = 390,000). AID 540317; also: nearly all actives have a fitted effect of over 70% in size
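AlphaScreen: HP1-beta (50 nM) preformed 30 min with biotin-H3(1-18)K9me3 peptide (50 nM) in PBS pH 7.4, 0.01% Tween-20. Compound added for 30 min at RT, then streptavidin donor/nickel chelate acceptor beads (10 ug/mL) for 30 min.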
PLK1 PBD block: PLK1 (human) polo-box domain binding inhibition | actives 2.8% (n = 360,000) | AID 720504 | P53350 | Plk1 PBD binding of FITC phosphopeptide, fluorescence polarization | Potency, µM, most hits filed as inhibitors; also: series mostly up to about 57 µM; nearly all actives have a fitted effect of over 65% in size
BAZ2B block: blocks human BAZ2B | Q9UIF8 | AlphaScreen BAZ2B-H3K14Ac peptide displacement | Potency, µM (highest dose often 114 µM), most hits filed as inhibitors | actives 4.4% (n = 360,000); also: nearly all actives have a fitted effect of over 60% in size
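AlphaScreen displacement of biotin-H3(5-23)K14Ac peptide (50 nM final) from BAZ2B (50 nM final) in PBS pH 7.4, 0.01% Tween-20; complex preformed 30 min RT, then compounds (top 110 uM) 30 min RT, beads 20 min dark.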
JMJD2A Tudor inh: inhibitors of human JMJD2A Tudor domain. O75164. AlphaScreen JMJD2A-Tudor / H3K4me3 peptide binding. Potency, µM (series often up to 114 µM), hits mostly inhibitors. actives 4.4% (n = 390,000); also: nearly all actives have a fitted effect of over 50% in size
12-hLO cuvette: 12-hLO (human) inhibition, 8HQ series round 1; shares compounds with BAZ2B block; purified 12-hLO, cuvette UV 234 nm product formation; Potency, µM, most hits filed as inhibitors; actives 60% (n = 35); AID 2163;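 active = compounds that slowed 12-hLO product formation enough to yield a measured IC50 potency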
JMJD2E inh: blocks human JMJD2E demethylase activity; actives 89% (n = 130); Potency, µM (series often up to 57 µM), most hits filed as inhibitors; JMJD2E demethylase, FDH-coupled NADH fluorescence (FDH is formaldehyde dehydrogenase); shares compounds with BAZ2B block
ME-1 prolif: inhibitors of ME-1 leukemia cell proliferation, CBFb-RUNX1 project | shares compounds with BAZ2B block | ME-1 cell proliferation, ATP luminescence, 48 h | Potency, µM (top dose mostly 56.1 µM), most hits filed as inhibitors | actives 20% (n = 140)
Hits are given with their value; . = inactive; ? = inconclusive; / = not tested or not shown; ! = not active in a repeat; [ ] = remark or other dose. Rows were chosen to be rich in hits. Some 12% of all compounds tested hit in one or more screens of this group. Unless noted, calls follow the shape of the dose curve; as a rule, active = well fitted curve in the direction sought with a large enough effect; inconclusive = small, poorly fitted or top-dose-only effect, or another doubt; inactive = no such curve, though single readings can be large; an effect the other way counts as inactive or inconclusive.

SMILES	G9a inh	PI5P4K alpha inh	HP1b binding inh	PLK1 PBD block	BAZ2B block	JMJD2A Tudor inh	ME-1 prolif	others
NC(=O)c1sc2nc3c(cc2c1N)CCCCCC3	50µM	.	.	?	.	.	/
CN(C)CCc1c[nH]c2ccc(CC3COC(=O)N3)cc12 (stereo not drawn)	.[2.33 µM]	/	/	/	/	/	.
CC(C)(C)c1ccc(OCCC(=O)Nc2cccc(S(=O)(=O)NC3=NCCCCC3)c2)cc1	.	.	.	.	.	.	/
COc1ccc2c(=O)c3c(=O)n(-c4ccc(C)cc4)c(-c4ccccc4)nc3oc2c1	.	/	/	/	.	/	/
O=C(CC[C@H]1O[C@@H](n2ccc(=O)[nH]c2=O)[C@H](O)[C@@H]1O)N1CCN(Cc2cccc3ccccc23)CC1	/	.	/	.	/	/	/
C=C(Nc1ccc(OCC)cc1)Nc1ccc(OCC)cc1	.[12.7 µM]	/	/	/	/	/	/
O=C(CN1C(=O)NC2(CCCCC2)C1=O)Nc1ccc(N2CCCCC2)cc1	/	.	.	.	/	.	/
CC(C)C(NC(=O)C(CC(=O)O)NC(=O)C(CCCCN)NC(=O)C(N)CCCN=C(N)N)C(=O)NC(Cc1ccc(O)cc1)C(=O)O (stereo not drawn)	.[12.7 µM]	/	/	/	/	/	/
Cc1cccc(NC(=O)C(NS(=O)(=O)c2cccc3nsnc23)c2ccccc2)c1C (stereo not drawn)	.	/	.	/	/	.	/
O=C(CCn1nc(-c2ccc(Cl)cc2)ccc1=O)NCCc1ccccc1	.	/	.	/	.	.	/
O=C1c2ccccc2C(=O)N1/N=C/c1ccc(O)c(O)c1O	?	-55	22µM	13µM	?	22µM	?
N#Cc1ccc(C(=O)OCC(=O)Nc2cccnc2Cl)cc1	.[2.33 µM]	.	.	.	.	.	/
Brc1ccc(C2Nc3cccc4cccc(c34)N2)o1	20µM	/	?	.	?	?	.
Nc1ccn([C@@H]2O[C@H](CO)[C@@H](O)[C@@H]2O)c(=O)n1	.	.	.	.	?	.	0.28µM
CC(=O)NC(c1ccco1)c1cc(Cl)c2ccc(N3CCCCC3)nc2c1O (stereo not drawn)	4µM	/	/	/	?	/	/	12-hLO cuvette=.;JMJD2E inh=20µM
N#CC1=C(N)OC2=C(C(=O)CCC2)C1c1ccccc1 (stereo not drawn)	.	/	.	.	/	.	/
CC(=O)C1=C(C)NC(SCC(N)=O)=C(C#N)C1c1cccs1 (stereo not drawn)	?	/	.	.	.	.	/
COc1ccc(OC)c(-c2c3cc(O)c(=O)cc-3oc3cc(O)c(O)cc23)c1	6.3µM	-101	?	2.1µM	2.8µM	1.6µM	22µM
CC(Sc1nnc(-c2cccnc2)o1)C(=O)NC1CCCCC1 (stereo not drawn)	.[12.7 µM]	.	.	.	.	.	/
Nc1nc(Nc2cc(F)cc(F)c2)nc(NC2CCCC2)n1	/	/	/	/	/	.	/
S=C(c1ccc(OCc2ccccc2)cc1)N1CCCC1	.	.	.	.	.	.	/
O=C(Nc1ccc(NC(=O)C2CC2)cn1)c1ccccc1	.	.	.	.	.	.	/
CCn1nnc2c(N3CCCC3)ncnc21	/	/	?	/	/	.	/
CCC(=O)Nc1ccc(S(=O)(=O)NC[C@H]2O[C@@H](n3cc(C)c(=O)[nH]c3=O)C[C@@H]2O)cc1	/	.	/	.	/	/	/
COc1cc(C2c3cc4c(cc3C(OC3OC5COC(C)O[C@@H]5C(O)C3O)C3COC(=O)C23)OCO4)cc(OC)c1O (stereo partly drawn)	.[2.33 µM]	/	/	/	/	/	0.79µM
SMILES	G9a inh	PI5P4K alpha inh	HP1b binding inh	PLK1 PBD block	BAZ2B block	JMJD2A Tudor inh	ME-1 prolif	others
O=C(C[C@@H]1C=C[C@@H](NC(=O)C2CC2)[C@@H](CO)O1)NCc1ccccc1Cl	/	.	/	.	/	/	/
O=[N+]([O-])c1cc(-c2cccnc2)n[nH]1	/	.	.	.	/	.	/
CC(=O)Oc1cc2cccc(OC(C)=O)c(=O)c2c(OC(C)=O)c1OC(C)=O	2.8µM	-89	?	?	1.6µM	8.9µM	?
COc1cc(/C=N/NC(=O)c2cncc(Br)c2)cc([N+](=O)[O-])c1O	?	?	.	.	8.9µM	.[11.4 µM]	35µM
O=C(CCCCn1c(=O)c2ccccc2n(Cc2cccc(F)c2)c1=O)NCc1ccc2c(c1)OCO2	.	/	.	/	.	.	/
COc1ccc(C2Sc3ccccc3N(CCN(C)C)C(=O)C2OC(C)=O)cc1 (stereo not drawn)	.[2.33 µM]	/	/	/	/	/	.
O=C(O)CCCNc1cc(N2CCN(C(=O)c3ccco3)CC2)c2noc3c2c1C(=O)c1ccccc1-3	10µM	?	35µM	.	18µM	35µM	/
CC(c1ccccc1)N1CCn2c(nc3cc(NC(=O)NC4CCCCC4)ccc32)C1 (stereo not drawn)	35.5µM	/	.	.	.	.	/
